# A number with no mark means an inactive call. For part of these data: Results with a measured potency or affinity are listed apart. The source made the active and inactive calls. How the calls were made is not given here.
# Tests used:
# [1] = Ebola virus entry assay, green fluorescence channel
# [2] = Ebola virus entry assay, blue channel fluorescence
# [3] = Ebola virus entry assay, ratio channel
# [4] = Ebola virus entry assay, reporter ratio channel; Channel type: primary
# [5] = Ebola virus entry assay, blue channel (ratio component)
# Wherever efficacy is given: 0% is about no effect.
Compound,efficacy [1] [%],AC50 [2],AC50 [3],AC50 [4],outcome [3],outcome [2],outcome [4],outcome [5],AC50 [1]
COc1ccc(-n2nc(CCC(=O)N(C)O)cc2-c2ccc(Cl)cc2)cc1,77.8,11.2 µM (active),10 µM (active),10 µM (active),,,,,
CN1CCC(OC(c2ccccc2)c2ccccc2)CC1,74.4,14.1 µM (active),10 µM (active),10 µM (active),,,,,
CN1CCCCC1CCN1c2ccccc2Sc2ccc(S(C)=O)cc21 (stereo unspecified),68.6,7.08 µM (active),7.94 µM (active),7.94 µM (active),,,,,
CN1CCCN=C1COC(=O)C(O)(c1ccccc1)C1CCCCC1 (stereo unspecified),75.7,12.6 µM (active),12.6 µM (active),12.6 µM (active),,,,,
Nc1c2c(nc3c1CCC3)CCCC2,42.2,28.2 µM (active),,31.6 µM (active),inactive,,,,
C[C@@H]1CN(CCCn2c3ccccc3c3ccccc32)C[C@H](C)N1,-134,3.16 µM (active),3.16 µM (active),3.16 µM (active),,,,,
CCN(CC)CCOc1ccc(C(O)(Cc2ccc(Cl)cc2)c2ccc(C)cc2)cc1 (stereo unspecified),-145,2.51 µM (active),1.78 µM (active),1.78 µM (active),,,,,
CCN(CC)CCCN(c1ccccc1)C1Cc2ccccc2C1,47.4,3.55 µM (active),3.55 µM (active),3.55 µM (active),,,,,
CN1CCC(=C2c3ccccc3Sc3ccccc32)CC1,61.5,8.91 µM (active),5.01 µM (active),5.01 µM (active),,,,,
CN1C2CCC(C)(C)C1CC(OC(=O)C(O)(c1cccs1)c1cccs1)C2 (stereo unspecified),75.5,20 µM (active),15.8 µM (active),15.8 µM (active),,,,,
CC[C@]12CCCN3CCc4c(n(c5ccccc45)C(=O)C1)[C@@H]32,62,28.2 µM (active),28.2 µM (active),28.2 µM (active),,,,,
C1CCC(C(CC2CCCCN2)C2CCCCC2)CC1 (stereo unspecified),-230,1.78 µM (active),0.891 µM (active),0.891 µM (active),,,,,
OCCN1CCN(CCCN2c3ccccc3C=Cc3ccccc32)CC1,49.7,14.1 µM (active),14.1 µM (active),14.1 µM (active),,,,,
Cc1oc(-c2ccccc2)nc1CCC(=O)c1ccc(CC2SC(=O)NC2=O)cc1 (stereo unspecified),43.2,,,,inactive,inactive,inactive,,
C=CCNc1nc(NCC=C)nc(N2CCN(C(c3ccc(F)cc3)c3ccc(F)cc3)CC2)n1,31,,,,inactive,inactive,inactive,inactive,
CC[C@H]1C[C@H]2[C@@H]3CCC4=CC(=O)CC[C@@H]4[C@H]3CC[C@]2(C)[C@H]1O,63.1,,15.8 µM (active),15.8 µM (active),,inactive,,inactive,
COc1cc(NS(=O)(=O)c2ccc(N)cc2)nc(OC)n1,31.6,,,,inactive,inactive,inactive,inactive,
Oc1ccc(/C=C/c2cc(O)cc(O)c2)cc1,48.9,,,,inactive,inactive,inactive,inactive,
CC#C[C@]1(O)CC[C@H]2[C@@H]3C[C@H](C)C4=CC(=O)CC[C@]4(C)[C@H]3CC[C@@]21C,83.4,,,39.8 µM (active),inactive,inactive,,inactive,
COP(=S)(OC)Oc1ccc(S(N)(=O)=O)cc1,-39.4,,,,inactive,inactive,inactive,inactive,
CCOC(=O)OCC/C(SC(=O)OCC)=C(\C)N(C=O)Cc1cnc(C)nc1N,26.7,,,,inactive,inactive,inactive,inactive,
C[C@]12CCC(=O)C=C1[C@@H]1C[C@@H]1[C@H]1[C@@H]3[C@@H]4C[C@@H]4[C@@]4(CCC(=O)O4)[C@@]3(C)CC[C@@H]12,65.1,,,39.8 µM (active),inactive,inactive,,inactive,
O=C(CCCN1CCN(c2ccccn2)CC1)c1ccc(F)cc1,28.5,,,,inactive,inactive,inactive,inactive,
O=C(/C=C/c1ccccc1)NCCO,100,,,39.8 µM (active),inactive,inactive,,inactive,
C#C[C@]1(O)C=C[C@H]2[C@@H]3CCC4=CC(=O)CC[C@@H]4[C@H]3CC[C@@]21CC,51.7,,,,inactive,inactive,inactive,inactive,

Compound,efficacy [1] [%],AC50 [2],AC50 [3],AC50 [4],outcome [3],outcome [2],outcome [4],outcome [5],AC50 [1]
COc1ccc(-c2nc3ccc(C4=NNC(=O)CC4C)cc3[nH]2)cc1 (stereo unspecified),23.5,,14.1 µM (active),14.1 µM (active),,inactive,,inactive,
C#C[C@]1(O)CC[C@H]2[C@@H]3[C@H](C)CC4=C(CCC(=O)C4)[C@H]3CC[C@@]21C,42.7,,15.8 µM (active),15.8 µM (active),,inactive,,inactive,
CCCCC/C=C\C/C=C\CCCCCCCC(=O)NC(C)c1ccccc1 (stereo unspecified),130,,,39.8 µM (active),inactive,inactive,,inactive,
Nc1cc(C(F)(F)F)ccc1S,-31.2,,,,inactive,inactive,inactive,inactive,
CN1Cc2c(N)cccc2C(c2ccccc2)C1 (stereo unspecified),99.7,17.8 µM (active),25.1 µM (active),25.1 µM (active),,,,inactive,
CCOP(=S)(OCC)O/N=C(\C#N)c1ccccc1,-42.7,,,,inactive,inactive,inactive,inactive,
CCCC(=O)OC[C@@H](OC(=O)CCC)[C@@H](OC(=O)CCC)[C@H](Cn1c2nc(=O)[nH]c(=O)c-2nc2cc(C)c(C)cc21)OC(=O)CCC,140,,,,inactive,inactive,inactive,inactive,
O=C(NCC1CN(c2ccc(N3CCOCC3=O)cc2)C(=O)O1)c1ccc(Cl)s1 (stereo unspecified),23,,,,inactive,inactive,inactive,inactive,
CCn1c(=O)c2c(nc(C=Cc3ccc(OC)c(OC)c3)n2C)n(CC)c1=O,44.2,,,,inactive,inactive,inactive,inactive,
COc1ccc(S(=O)(=O)N2c3ccc(Cl)cc3[C@@](O)(c3ccccc3Cl)[C@H]2C(=O)N2CCC[C@@H]2C(N)=O)cc1OC,45,10 µM (active),10 µM (active),10 µM (active),,,,inactive,
O=C(COc1ccc(Cl)cc1)N1CCN(Cc2ccc3c(c2)OCO3)CC1,71.8,,,39.8 µM (active),inactive,inactive,,inactive,
COC(=O)Nc1nc2ccc(Sc3ccccc3)cc2[nH]1,73.8,,4.47 µM (active),4.47 µM (active),,inactive,,inactive,
O=C1OC2(c3ccc(O)cc3Oc3cc(O)ccc32)c2ccccc21,,,7.94 µM (active),7.94 µM (active),,inactive,,inactive,25.1 µM (active)
CC1=C(C)C(=O)C(CCCCC#CCCCC#CCO)=C(C)C1=O,49.4,,,,inactive,inactive,inactive,inactive,
CCN(CC)C(=O)Nc1ccc(OCC(O)CNC(C)(C)C)c(C(C)=O)c1 (stereo unspecified),-36,,,,inactive,inactive,inactive,inactive,
COC(=O)c1nc(Cl)c(Cl)nc1N,66.4,,4.47 µM (active),4.47 µM (active),,inactive,,inactive,
COc1cc2c(cc1OC)C(C(C(=O)N(CCc1ccc(OC)c(OC)c1OC)CCc1ccc(OC)c(OC)c1OC)c1ccccc1)=NCC2 (stereo unspecified),62.1,,11.2 µM (active),11.2 µM (active),,inactive,,inactive,
CCN(CC)CC(=O)Nc1c(C)cccc1C(=O)OC,26,,,,inactive,inactive,inactive,inactive,
CCNC(=O)NCCCOc1cccc(CN2CCCCC2)c1,42.2,,,,inactive,inactive,inactive,inactive,
Cc1cc(C)c(/C=C2\C(=O)Nc3ccccc32)[nH]1,78.6,,,35.5 µM (active),inactive,inactive,,inactive,
CC1(C)O[C@@H]2C[C@H]3[C@@H]4C[C@H](F)C5=CC(=O)C=C[C@]5(C)[C@H]4[C@@H](O)C[C@]3(C)[C@]2(C(=O)CO)O1,79.9,,,,inactive,inactive,inactive,inactive,
CC(C)(C)CC(=O)OCC(=O)[C@@]1(O)CC[C@H]2[C@@H]3CCC4=CC(=O)C=C[C@]4(C)[C@H]3[C@@H](O)C[C@@]21C,47.7,,,28.2 µM (active),inactive,inactive,,inactive,
CCCCCC(=O)O[C@]1(C(C)=O)CC[C@H]2[C@@H]3CCC4=CC(=O)CC[C@]4(C)[C@H]3CC[C@@]21C,74.4,,,,inactive,inactive,inactive,inactive,
C[C@]12CCC(=O)C=C1CC[C@@H]1[C@@H]2CC[C@@]2(C)[C@H]1CC[C@]2(O)C(=O)CO,55.8,,,,inactive,inactive,inactive,inactive,

# Source: PubChem BioAssay (NCATS)
